# In PubChem BioAssay AID588855 (National Center for Advancing Translational Sciences (NCATS), 2011):
# Screen size: about 410,000 compounds; about 5,000 (1.2%) were called active. Another 13% or so got no clear call; they are omitted. Many of the other results were omitted from the sample, so actives are more common in it than they were. Unmarked numbers belong to inactive results. Calls come from the whole dose curve; as a rule, active = well fitted inhibition curve with a large enough effect; inconclusive = small, poorly fitted or top-dose-only effect; inactive = no such curve, though single readings can be large or run the other way.
# Assay: qHTS for Inhibitors of TGF-b; note: nearly all actives have a fitted effect of over 65% in size
# Conditions: HepG2 CAGA-GFP TGF-b/SMAD3 reporter, GFP fluorescence, 18 h, TGF-beta stimulated, 500 pg/mL final; series mostly up to 46.1 µM; activity, negative = inhibition: at the top concentration
# Procedure, shortened: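 HEPG2 CAGA-GFP cells (1000/well, DMEM with 1% FBS) were pre-incubated 2 h at 37 degrees C, given compound by pin tool, then stimulated with TGF-beta at 500 pg/mL final for 18 h before per-cell GFP fluorescence imaging.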
# % is set by controls: 0 for no effect and ±100 for the full control effect; potency is the fitted concentration of half-maximal effect.
Structure (SMILES),"activity, negative = inhibition",Potency
CCc1cc2c(cc(C(=O)OC)n2Cc2nc(-c3ccc(C)cc3)oc2C)s1,2.49%,–
COc1cc(NC(=O)c2[nH]cnc2C(N)=O)cc(C(=O)Nc2cccc(C(F)(F)F)c2)c1,–,4.47 µM (active)
Cc1cccc(CSc2nc3ccncc3n2Cc2ccc(C(=O)O)cc2)c1,12.2%,–
CC1(C(=O)Nc2cccc3c2CCCC3)CCN1C(=O)C1(c2ccccc2)CC1 (centres undefined),-2.26%,–
Cc1cccc(C)c1NC(=O)N1CC(C)OC(C)C1 (centres undefined),0%,–
Cc1nc(SCC(=O)Nc2ccc(C(=O)O)cc2)n[nH]1,-24.3%,–
Cc1ccc(S(=O)(=O)N/N=C(\c2ccccc2)C2CC2)cc1,10.5%,–
COc1cccc(CNC(=O)C(NS(=O)(=O)c2ccc3nc(C)sc3c2)C(C)C)c1 (centres undefined),-0.357%,–
CN(c1ccccc1)S(=O)(=O)c1cc(C(=O)N2CCN(c3ncccn3)CC2)ccc1Cl,-18.2%,–
CC(=O)c1ccc(NC(=O)CSc2c(C(C)C)cnc3c2c(=O)n(C)c(=O)n3C)cc1,-24.6%,–
COc1cc2nc(C#Cc3nc4cc(OC)c(OC)cc4[nH]3)[nH]c2cc1OC,-3.4%,–
Cc1oc(-c2ccccc2F)nc1CN1CCC(C(=O)NCCc2ccc(Cl)cc2)CC1,-29%,–
Cc1cccc(N2CCN(C(=O)c3cnc(N4CCCC4)nc3C)CC2)c1C,-29.2%,–
CCC1=Nc2cc(C(=O)NCCCN3CCOCC3)ccc2Sc2ccc(Br)cc21,-10.2%,–
O=C(CNS(=O)(=O)c1cccc(C(F)(F)F)c1)Nc1ccccc1F,-15.6%,–
COc1cccc(N=C2SC(C(=O)Nc3cccc(Cl)c3)CC(=O)N2C)c1 (centres undefined),–,10 µM (active)
CCOC(=O)c1c(S(=O)(=O)N2CCCC(C(=O)NCc3cccc(C)c3)C2)c(C)n(C)c1C (centres undefined),-37.3%,–
COc1ccc(CS(=O)/C(Cl)=C(/Cl)C(=O)Nc2ccc(OC)nc2)cc1 (centres undefined),–,3.16 µM (active)
CC(Sc1oc(-c2ccco2)nc1S(=O)(=O)c1ccc(Br)cc1)c1ccccc1 (centres undefined),-17.3%,–
Fc1ccc(C(Nc2ccc(Cl)c(C(F)(F)F)c2)c2nnc(-c3ccccc3)o2)cc1 (centres undefined),–,10 µM (active)
O=C(COC(=O)c1ccc([N+](=O)[O-])o1)NC12CC3CC(CC(C3)C1)C2,3.7%,–
CCOC(=O)c1c(S(=O)(=O)NCC(=O)Nc2ccc(C)cc2)c(C)n(C)c1C,0.889%,–
CC(=O)c1ccc(-c2cnc3c(NC=O)cc(-c4cccc(NS(C)(=O)=O)c4)cn23)cc1,–,7.08 µM (active)
NC(=O)Nc1ccc(/C=C/c2ccnc3ccccc23)cc1,-11.4%,–
COc1ccc(CCNc2ncnc3onc(-c4ccc(Cl)cc4)c23)c(OC)c1,-3.73%,–

Structure (SMILES),"activity, negative = inhibition",Potency
O=C(c1ccccc1F)N1CCC(c2nc3c(nnn3Cc3cccc(F)c3)c(=O)[nH]2)CC1,22.4%,–
CCOC(=O)C1=C(c2ccccc2)N=C2SCC(=O)N2C1c1ccc(O)c(OC)c1 (centres undefined),2.21%,–
COCCNc1nc(NCc2ccc(NC(C)=O)cc2)c2sccc2n1,-2.45%,–
COc1ccc(NC(=O)Cn2c(=O)n(CCC(C)C)c(=O)c3cccnc32)cc1Cl,-6.53%,–
CCOC(=O)c1c(S(=O)(=O)NCC(=O)Nc2ccc(Cl)c(C(F)(F)F)c2)c(C)n(C)c1C,–,11.2 µM (active)
COc1cc(OC)c(OC)cc1/C=C1\C=Cc2ccccc21,-25.2%,–
Cc1ccc(NC(=O)CSc2nnc3[nH]c(=O)cc(C)n23)cc1Cl,-0.795%,–
Cc1ccccc1CNC(=O)c1ccc(NC(=O)N2CCCCc3ccccc32)cc1,0.637%,–
O=C(Nc1cc(C(F)(F)F)ccc1Cl)c1nc2ccccc2nc1N1CCCCC1,12.6%,–
CCc1ccccc1N(C)C(=O)C1CCCN(c2ncnc3onc(-c4ccc(F)cc4)c23)C1 (centres undefined),-7.58%,–
NC(=O)C1CCN(C(=O)c2cccc(NC(=O)c3nsc4ccccc34)c2)CC1,-22.1%,–
CCNC(=S)N1CCN(c2ncccn2)CC1,4.06%,–
COc1ccc(CN2CCCC(N3CCc4ccccc4C3)C2)c(O)c1 (centres undefined),-14.6%,–
Cc1c(CNC2CCCCC2)c(C(=O)O)c(C)n1Cc1cccc(Cl)c1,-0.0955%,–
O=C(C1CC1)N1CCc2cc(Br)cc(S(=O)(=O)N3CCN(c4ccccc4F)CC3)c21,23.1%,–
CC(=O)c1cccc(-c2cnc3c(NC=O)cc(-c4ccc(N(C)C)cc4)cn23)c1,–,4.47 µM (active)
Cc1cccc(C)c1NC(=O)CN(C)C(=O)CCC(=O)c1ccccc1,2.94%,–
COc1ccccc1CC1(C)C(=O)Nc2ccc(OC(F)(F)F)cc21 (centres undefined),–,20 µM (active)
COc1ccccc1NC(=O)c1oc2ccccc2c1NC(=O)COc1ccccc1OC,6.75%,–
CC(C)N1CCC(=NNc2ccc([N+](=O)[O-])cc2S(=O)(=O)N2CCOCC2)CC1,–,11.2 µM (active)
O=C(Nc1nc2ccc(F)cc2s1)c1nc(SCc2ccccc2F)ncc1Cl,-1.74%,–
CCOc1ccc(-c2nonc2NC(=O)c2oc3ccc(C)cc3c2C)cc1OCC,13%,–
COc1ccc(C)cc1S(=O)(=O)N1CCN(S(=O)(=O)c2cc(C(=O)O)ccc2C)CC1,–,6.31 µM (active)
CC(=O)c1ccc(NC(=O)Nc2ccc([N+](=O)[O-])cc2C)cc1,3.93%,–
CSc1ncc(C(=O)NCc2ccccc2Cl)c(C(F)(F)F)n1,-10.3%,–

Structure (SMILES),"activity, negative = inhibition",Potency
Cc1ccc2sc(N(CCN(C)C)C(=O)/C=C/c3cccs3)nc2c1C,-2.22%,–
Cc1ccc(C)c(N2CCN(C(=O)CCc3c(C)nc4c(c3C)c(=O)n(C)c(=O)n4C)CC2)c1,-24.3%,–
Cc1ccc(C(=O)Nc2ccc(OCc3cc(=O)n4c(C)csc4n3)cc2)cc1,-8.38%,–
COC(=O)c1ccc2nc(C3CCCCC3)c(Cc3cccc(F)c3)n2c1,-24.9%,–
Cc1ccc(C)c(Cn2c(CCCNC(=O)C3CCCCC3)nc3ccccc32)c1,-5.37%,–
Cc1cc(C)cc(NC(=O)Cc2csc(C)n2)c1,0%,–
CCCCCCCCNS(=O)(=O)CCNC1CCCCC1,–,17.8 µM (active)
CCc1ccc(C(CNc2nc(C(F)(F)F)nc3ccccc23)N(C)C)cc1 (centres undefined),–,11.2 µM (active)
CCOc1ccc(N2CC(c3nc4ccccc4n3CCOc3ccc(OC)cc3)CC2=O)cc1 (centres undefined),-16.7%,–
Cc1c(C(=O)N(C)C)sc2c1c(=O)n(-c1ccc(F)cc1)c(=O)n2CC(=O)N(C)c1ccccc1,9.55%,–
CC1(C(=O)Nc2cccc3c2CCCC3)CCN1C(=O)CCc1ccc(Cl)cc1Cl (centres undefined),–,12.6 µM (active)
Cc1ccc2nc(COc3ccc(NC(=O)COc4ccccc4F)cc3)cc(=O)n2c1,2.5%,–
Cc1nnc(SC(C(=O)Nc2cc(Cl)cc(Cl)c2)c2ccccc2)[nH]c1=O (centres undefined),–,17.8 µM (active)
CCC(C)NC(=O)Cn1c(=O)n(-c2ccc(Cl)cc2)c(=O)c2c3c(sc21)CCCC3 (centres undefined),-12.6%,–
CCOC(=O)c1sc(NC(=O)/C=C/c2ccc(C(C)C)cc2)c(C(=O)OCC)c1C,-17.8%,–
ClC/C=C/C[n+]1ccccc1Cl,-3.54%,–
Cc1nnsc1C(=O)N/N=C/c1cccc(C(F)(F)F)c1,6.29%,–
COc1ccc(CNC(=O)C[C@H]2C[C@H](C(=O)N3CCOCC3)[C@@]3(CCC4CCCC4)c4[nH]c5ccc(Cl)cc5c4CCN3C2=O)cc1OC,–,1.78 µM (active)
CCOC(=O)c1ccc(N2C(=O)c3n[nH]c(-c4ccco4)c3C2c2ccc(O)cc2)cc1 (centres undefined),–,15.8 µM (active)
O=[N+]([O-])c1cc(S(=O)(=O)N2CCCC2)ccc1NN=C1CCCC1,-8.61%,–
Cc1nc2sc(C)c(C)n2c(=O)c1S(=O)(=O)NCCc1ccc(Cl)cc1,-6.27%,–
Cn1c(=O)n(C)c2cc(C(=O)Nc3ccc(Br)cc3)ccc21,-1.4%,–
COc1ccccc1Cc1c(-c2ccc(Cl)cc2)nc2ccc(Cl)cn12,-15.7%,–
O=S(=O)(Nc1ccccc1Cl)c1cccc2nsnc12,-3.12%,–
Cc1cccc(OCCCC(=O)Nc2sc3c(c2C(N)=O)CCC(C)C3)c1 (centres undefined),0.0551%,–

Structure (SMILES),"activity, negative = inhibition",Potency
COc1cccc(CNc2nc(NCc3ccccc3OC)nc3ccsc23)c1,–,10 µM (active)
CCn1cc2nc(SCc3ccccc3Cl)n(CCc3ccccc3)c(=O)c2n1,-0.372%,–
CC(C)(C)OC(=O)N(Cc1ccco1)S(=O)(=O)c1ccccc1Br,6.04%,–
CS(=O)c1ccc(/C=C2\C=Cc3ccccc32)cc1 (centres undefined),-7.58%,–
CC1=C(C(=O)N(C)C)CC(CC(=O)NCCc2ccccn2)C(=O)N1CCC1=CCCCC1 (centres undefined),8.09%,–
CCCCN1C(=O)C(C)=C(C)C1OCCc1ccc(OC)c(OC)c1 (centres undefined),-21.6%,–
CCOC(=O)c1cc(-c2ccccc2)n(-c2cccc(C(=O)Nc3cc(OC)cc(OC)c3)c2)c1C,-22.2%,–
COc1ccc(/C=C/c2nnc(NC(=O)C(C)C)s2)cc1,3.59%,–
COc1cccc(-c2cccc(NC(=O)C3CCN(C4CCC4)CC3)c2)c1,-0.372%,–
Cc1ccc(S(=O)(=O)Nc2ccc3c(c2)C(=O)N([C@H](C)CO)C[C@@H](C)[C@@H](CN(C)C(=O)Nc2cccc4ccccc24)O3)cc1,–,11.2 µM (active)
COc1ccc(C(C)(NC(C)=O)c2nc(-c3ccc(S(C)(=O)=O)cc3)cs2)cc1 (centres undefined),3.41%,–
COc1cccc(C(=O)CC(=O)C(=O)Nc2ccc([N+](=O)[O-])cc2C)c1,-5.79%,–
O=C(NCCN1CCOCC1)c1cc(Sc2cccc(Cl)c2)nc2ccccc12,0%,–
CSc1ccc(C2c3c(oc4ccccc4c3=O)C(=O)N2CCCN2CCOCC2)cc1 (centres undefined),16.9%,–
CCOc1ccc(CC(=O)NC2CCN(Cc3ccccc3)CC2)cc1,-25.1%,–
CCOC(=O)N1CCC(NC(=O)c2cnn(-c3cccc(C)c3)c2C2CCN(C(=O)OC(C)(C)C)CC2)CC1,-6.58%,–
O=S(=O)(c1cccc(C(F)(F)F)c1)N1CCN(c2nc(-c3cccs3)nc3ccccc23)CC1,1.02%,–
COc1ccc(CCN2C(=O)C(C)=C(C)C2=O)cc1OC,1.46%,–
C#CCOc1ccc(C2CC(=O)Nc3c2c(C)nn3-c2nc(C)cc(C)n2)cc1 (centres undefined),-1.64%,–
CCCN(CCC)S(=O)(=O)c1ccc(C(=O)Nc2sc3c(c2C(=O)OC)CCN(CC)C3)cc1,-14.9%,–
O=C1O/C(=C\c2ccc(O)cc2)C(O)=C1c1ccc(O)cc1,5.93%,–
CCc1ccccc1N1CC(c2nc3ccccc3n2CCCCOc2ccccc2)CC1=O (centres undefined),-0.426%,–
Clc1ccc(Nc2nc(-c3cccs3)cs2)nc1,–,11.2 µM (active)
Cc1cccc(CC(=O)Nc2cccc(-c3cn4cccnc4n3)c2)c1,-7.3%,–
